KB-V1 MDR tox = KB-V1 MDR subline cytotoxicity. KB-V1 MDR cells viability, CellTiter-Glo, 72 h. Potency, µM (doses to about 46.1 µM), actives largely listed as cytotoxic. 3.4% of 400,000 active. AID 1347076; further: nearly all actives have a fitted effect of over 60% in size
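KB-V1, DMEM (no phenol red) + 10% FBS; cpd pin-transferred, titration series; 72 h, 37 degrees C; CellTiter-Glo, luminescence. Data normalized, curve-fit.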
KB-3-1 cytotox = KB-3-1 parental cell cytotoxicity | KB-3-1 viability, CellTiter-Glo ATP luminescence, 72 h | Potency, µM (doses to about 46.1 µM), actives largely listed as cytotoxic | 1.4% of 400,000 active | AID 1347075; further: nearly all actives have a fitted effect of over 60% in size
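Multi-concentration cytotoxicity screen in KB-3-1 cells grown in DMEM lacking phenol red with 10% FBS. After 72 h at 37 °C with compound, ATP-dependent luminescence was recorded.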
HepG2 tox-1 = kills HepG2 cells in TGF-b inhibitor counter-screen | HepG2 CAGA-GFP viability, ATP luminescence, 18 h | Potency, µM (doses to about 46.1 µM), hits mostly cytotoxic | 0.76% of 410,000 active | AID 588856
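HepG2 CAGA-GFP cells (1000/well, DMEM with 1% FBS) received compound, then TGF-beta at 500 pg/mL final, and were incubated 18 hours at 37 degrees C. Viability was read by CellTiter-Glo luminescence. Media-only wells were set as complete cell-killing and DMSO as no toxicity.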
HT1080 IDH1KD tx = HT-1080 IDH1 knockdown cell toxicity (counter line) | HT-1080 IDH1 knockdown viability, ATP luminescence, 48 h | Potency, µM (highest dose often 46.1 µM), actives largely listed as cytotoxic | 2% of 360,000 active | AID 686971
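% activity derives from luminescence (CellTiter-Glo), normalised to DMSO and no-cell wells. HT-1080-IDH1KD cells, 750/well, had 48 h compound exposure at 37 °C.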
HT1080-NT tox = kills 2HG-producing HT-1080-NT fibrosarcoma cells | HT-1080-NT fibrosarcoma viability, CellTiter-Glo ATP luminescence, 48 h | Potency, µM (highest dose often 46.1 µM), actives largely listed as cytotoxic | 1.6% of 360,000 active | AID 686970;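 further: NT is the 2HG producing partner of a matched IDH1 knockdown line; nearly all actives have a fitted effect of over 55% in size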
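HT-1080-NT; 750 cells/well; 5% FBS RPMI; 48 h compound, 37 degrees C; CellTiter-Glo luminescence; curve fitting and curve-class assignment.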
TGFb SMAD3 inh = blocks TGF-b signaling; HepG2 CAGA-GFP TGF-b/SMAD3 reporter, GFP fluorescence, 18 h; TGF-beta stimulated, 500 pg/mL final; Potency, µM (highest dose often 46.1 µM), hits mostly inhibitors; 1.2% of 410,000 active; AID 588855; further: nearly all actives have a fitted effect of over 65% in size
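Cell-based qHTS in HEPG2 carrying a CAGA-GFP Smad reporter; compounds added before 500 pg/mL final TGF-beta, 18 h incubation at 37 degrees C, GFP fluorescence quantified per cell by imaging cytometry.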
TGFb CAGA inh = confirmation of TGF-b signaling inhibitors in HepG2 reporter cells | shares compounds with TGFb SMAD3 inh | HepG2 CAGA-GFP TGF-b reporter, GFP fluorescence, 18 h; cells stimulated with TGF-beta, 500 pg/mL | Potency, µM (titrated, usually from 46.1 µM), most hits filed as inhibitors | 63% of 1,600 active | AID 720534; further: nearly all actives have a fitted effect of over 65% in size
HepG2 tox-2 = HepG2 cytotoxicity, TGF-b inhibitor counterscreen | 27% of 1,600 active | Potency, µM (series often up to 46.1 µM), actives largely listed as inhibitors | HepG2 CAGA-GFP viability, ATP luminescence, 18 h; cells stimulated with TGF-beta, 500 pg/mL | shares compounds with TGFb SMAD3 inh; further: nearly all actives have a fitted effect of over 70% in size
CCL64 TGFb inh = orthogonal confirmation of TGF-b inhibitors in CCL64 cells; 41% of 1,600 active; CCL64 CAGA-GFP reporter, TGF-b stimulated, GFP fluorescence, 18 h; Potency, µM (top dose mostly 46.1 µM), most hits filed as inhibitors; AID 720536; shares compounds with TGFb SMAD3 inh; further: nearly all actives have a fitted effect of over 65% in size
COP TGFb inh = validation of TGF-b inhibitors in HepG2 COP promoter reporter | shares compounds with TGFb SMAD3 inh | HepG2 COP-GFP TGF-b reporter, GFP fluorescence, 18 h; cells stimulated by added recombinant TGF-beta | Potency, µM (series often up to 46.1 µM), usual class: inhibitors | 3% of 1,600 active; further: nearly all actives have a fitted effect of over 70% in size
Hits are given with their value; 0 = inactive; ? = inconclusive; - = no result shown. Shown are actives, neighbours in structure and some others; about 6.6% of the full set was active somewhere. The call rests on the fitted dose curve; in most records, active means well fitted curve in the direction sought with a large enough effect; inconclusive means small, poorly fitted or top-dose-only effect, or another doubt; inactive means no such curve, though single readings can be large; an effect the other way counts as inactive or inconclusive.

SMILES	KB-V1 MDR tox	KB-3-1 cytotox	HepG2 tox-1	HT1080 IDH1KD tx	HT1080-NT tox	TGFb SMAD3 inh	TGFb CAGA inh	HepG2 tox-2	CCL64 TGFb inh	COP TGFb inh
Cc1ccc(Cn2c(=O)n(CCCCC(=O)NCCc3ccc(Cl)cc3)c(=O)c3ccccc32)cc1	0	0	0	-	-	0	-	-	-	-
CCOC(=O)C(=NC(C)CC)NNc1cccc(C(F)(F)F)c1 (stereo not drawn)	0	0	0	0	0	?	-	-	-	-
COc1ccccc1CN(C)C(=O)COC(=O)c1ccc(Cl)nc1	0	0	0	0	0	0	-	-	-	-
CN(C)CCC(=O)C(Cc1ccccc1)c1ccccc1 (stereo not drawn)	?	0	20µM	?	0	7.9µM	4.1µM	15µM	10µM	?
Cc1ccccc1C(=O)Nc1cccc(-c2nc3cccnc3s2)c1	-	-	0	-	-	0	-	-	-	-
Oc1ccc(C[C@H]2CNC(=S)N2CC2CCCN2C[C@H](Cc2ccc(O)cc2)N2C[C@H](Cc3ccccc3)N(CC3CCCCCC3)C2=S)cc1 (stereo partly drawn)	0	?	0	0	0	7.9µM	6.5µM	0	10µM	0
CCc1ccc(-c2cc(C)no2)cc1S(=O)(=O)N1CCCN(Cc2ccc(F)cc2)C1	?	?	0	?	23µM	10µM	?	?	?	0
Nc1nc(Nc2ccccc2)sc1C(=O)c1ccccc1	?	?	0	?	?	5.62µM	3.66µM	3.66µM	20.6µM	0
C(=C\c1ccccc1)/CN1CCN(C(c2ccnc3ccccc23)c2nnnn2C2CCCCC2)CC1 (stereo not drawn)	?	?	0	?	?	11µM	18µM	?	18µM	0
OC1(c2ccc(Cl)cc2)CCN(Cc2cn[nH]c2-c2ccc(F)cc2)CC1	0	0	0	?	20.6µM	3.98µM	?	?	25.9µM	0
CCc1cnc2c(c1SCCC(C)C)c(=O)n(C)c(=O)n2C	0	0	0	-	-	0	-	-	-	-
CCC(=O)N/C(N)=N/c1nc(C)c2cc(C)c(C)cc2n1	0	0	0	0	0	0	-	-	-	-
CC(=O)Nc1ccc(Nc2nc(-c3sc(NC(C)=O)nc3C)cs2)cc1	0	?	0	0	0	0	-	-	-	-
C[C@]12c3[nH]c4cc(-c5ccco5)ccc4c3CCN1C(=O)[C@@H](CC(=O)NCCc1ccccn1)C[C@@H]2C(=O)N1CCCCC1	0	0	0	0	0	?	?	0	0	0
O=C(Cn1nc(C(F)(F)F)c2c1CCCC2)N1CCOCC1	0	0	0	0	0	0	-	-	-	-
O=C1C(Cl)=C(Nc2ccccc2)C(=O)c2ccccc21	?	?	6.31µM	0	0	4.47µM	3.26µM	6.51µM	?	0
COc1ccc(C=O)cc1COc1ccc([N+](=O)[O-])c(C)c1	0	0	0	?	?	0	-	-	-	-
CC(C)C[C@@H](CN1CCC[C@@H]1CN1C(=S)NC[C@@H]1Cc1ccc(O)cc1)N1C[C@H](Cc2ccc(O)cc2)N(CC2CCCCCC2)C1=S	?	?	0	18µM	?	4.5µM	18µM	18µM	8.2µM	0
CC(CNC(=O)C1CCN(C(=O)N2CCOc3ccc(Cl)cc32)CC1)c1ccccc1 (stereo not drawn)	0	0	0	-	-	?	-	-	-	-
Cc1ccc(-c2nc(N3CCCC(C)C3)c3ccccc3n2)cc1 (stereo not drawn)	0	0	0	-	-	0	-	-	-	-

Assay outcomes from PubChem BioAssay.
